The test in a line: basal MM1S mitochondrial membrane potential changes, profiling panel, cell-based, JC-1 fluorescence, 24 h, 100 nL compound (AID 1170). Further: test concentration not given here. Particulars: higher = more signal.
`CCOc1cc(C(O)C2C=CC3C(=O)NC(=O)C3N2Nc2ccccn2)ccc1O` (stereo unspecified) gave a z-score of 0.157.

Compound `Cc1cc(C)c(C(O)C2C=CC3C(=O)N(c4ccccc4)C(=O)C3N2Nc2ccccc2)c(C)c1` (stereo unspecified) yielded a z-score of -0.425.

Compound `CCCC=C(CCC)[C@@H](NS(=O)(=O)c1ccccc1)c1ccc(C(F)(F)F)cc1` gave a z-score of -2.47.

For `COCCCNC(=O)[C@@]1(Cc2ccccc2)COC(c2ccc(OCCCO)cc2)=N1`, the z-score is -0.693.

As to `C[C@@]1([C@@H](NC(=O)c2cccs2)c2ccc(-c3ccccc3)cc2)C[C@H]1C1CCCCC1`, the z-score was -1.09.

`COc1ccc(C#Cc2ccc3c(c2)[C@]2(C(=O)N3)[C@H](c3ccc(OCCO)cc3)N3[C@H](c4ccccc4)[C@H](c4ccccc4)OC(=O)[C@H]3[C@@H]2C(=O)N2CCN(c3ncccn3)CC2)cc1` displayed a z-score of -0.816.

For the compound `CC(C)C[C@@H]1NC(=O)[C@@H]2C[C@H](C(=O)NCc3ccc(F)cc3)[C@H](c3ccc(O)cc3)N2C1=O`, the z-score came out at 0.593.

`CCCN1C(=O)[C@@H]2Cc3c([nH]c4ccccc34)[C@@H](c3cccc(O)c3)N2C1=O` showed a z-score of -0.211.

Compound `COC(=O)[C@@]1(Cc2ccc(OC)cc2)[C@H]2c3cc(C(=O)N4CCCC4)n(CCc4ccc(O)c(OC)c4)c3C[C@H]2CN1C(=O)c1ccccc1` came in with a z-score of -0.563.

`C=CC[C@]1(C(=O)NCC(O)CO)N=C(c2ccc(OCCCO)cc2)O[C@H]1c1ccccc1N=[N+]=[N-]` (stereo partly specified) showed a z-score of 0.857.

Consider `COc1ccc([Si](C)(C)[C@@H]2[C@@H](CCO)O[C@]3(C(=O)N(Cc4ccc(N5C(=O)c6ccccc6Oc6ccccc65)cc4)c4ccccc43)[C@H]2C)cc1`, for which the z-score was -1.68.

Compound `COC(=O)[C@@]1(Cc2ccccc2N=[N+]=[N-])N=C(c2ccc(OCCCO)cc2)O[C@H]1c1ccccc1` displayed a z-score of -2.9.

`C=C(COC)/C(=C/C[C@@H](OC(=O)c1ccncc1)c1cccc(OCCO)c1)c1cc(C(=O)OC)ccc1OC` registered a z-score of -1.26.

Consider `COCCCNC(=O)[C@]1(Cc2ccccc2)N=C(c2ccc(OCCCO)cc2)O[C@@H]1c1ccccc1N=[N+]=[N-]`, for which the z-score is -1.73.

For the compound `Cc1ccccc1C(O)C1C=CC2C(=O)N(C)C(=O)C2N1Nc1ccc([N+](=O)[O-])cc1[N+](=O)[O-]` (stereo unspecified), the z-score is -1.09.

`CCCCCCCCCCC(O)C1C=CC2C(=O)NC(=O)C2N1Nc1ccccn1` (stereo unspecified) yielded a z-score of -0.657.

`Cc1ccc(S[C@]2(C(=O)O)CC(=O)N(C3CCCCC3)[C@@H]2c2ccc(CO)cc2)cc1` came in with a z-score of -0.776.

As for `CC(C)c1ccc(NN2C(C(O)c3ccccn3)C=CC3C(=O)N(c4ccccc4)C(=O)C32)cc1` (stereo unspecified), the z-score is -0.729.

Consider `COc1ccc(C(=O)Nc2ccc(CN3C(=O)[C@@]4(O[C@@H](CC(=O)N5Cc6ccccc6C[C@H]5CO)[C@H]([Si](C)(C)c5ccc(OC)cc5)[C@H]4C)c4ccccc43)cc2)cc1`, for which the z-score is -1.05.

Take `CCOC(=O)C[C@H]1[C@H](OC(=O)c2cc3ccccc3oc2=O)[C@@H](NC(=O)c2ccc3ccccc3n2)c2cc(OCCCO)ccc2N1C(=O)c1ccc2ccccc2n1`: the z-score came to 1.17.

Compound `COC(=O)[C@]1(Cc2ccccc2CN=[N+]=[N-])N=C(c2ccc(OCCCO)cc2)O[C@@H]1c1ccccc1` gave a z-score of -2.7.

`COC(=O)[C@@]1(Cc2ccccc2)[C@H]2c3cc(C(=O)N4CCCC4)n(Cc4ccccc4)c3C[C@H]2CN1C(=O)c1ccccc1` returned a z-score of -0.777.

In the case of `O=C1c2ccccc2C(=O)C2CC([C@H]3Oc4ccccc4S(=O)(=O)N4CCC[C@@H]34)=CCC12` (stereo partly specified), the z-score was -0.852.

Take `CCOC(=O)C1=CC[C@@H](c2cccc(Br)c2)N(S(=O)(=O)c2ccc(C)cc2)[C@H]1c1ccc([N+](=O)[O-])cc1`: the z-score is -1.57.

`C#CCOC(=O)N[C@H](C=CCCCC)c1ccccc1` displayed a z-score of 0.0811.

With `COCCOC(=O)N1C(=O)[C@@]2(c3ccccc31)[C@H](c1ccccc1OCCO)N1[C@H](c3ccccc3)[C@H](c3ccccc3)OC(=O)[C@H]1[C@@H]2C(=O)N1CCc2cc(OC)c(OC)cc2C1`, the z-score was -0.582.

Consider `CN1C(=O)C2C=CC(C(O)c3cccc4ccccc34)N(NC(=O)OC(C)(C)C)C2C1=O` (stereo unspecified), for which the z-score turned out to be 0.437.

`CN(C)C(=O)[C@@]1(Cc2ccccc2N=[N+]=[N-])N=C(c2ccc(OCCCO)cc2)O[C@H]1c1ccccc1N=[N+]=[N-]`: the z-score was -1.03.

Regarding `[N-]=[N+]=Nc1ccccc1[C@@H]1OC(c2ccc(OCCCO)cc2)=N[C@]1(CCS(=O)(=O)c1ccccc1)C(=O)NCc1ccccc1`, the z-score was -0.856.

`CC(C)C(CO)N1C(=O)[C@@H]2[C@H]3C(=O)OCC=C[C@H]3OC23C=CCN(CCN2CCOCC2)C(=O)[C@@H]13` (stereo partly specified) displayed a z-score of 0.105.

Regarding `CN(C)C(=O)[C@@]1(CCC(=O)OC(C)(C)C)N=C(c2ccc(OCCCO)cc2)O[C@H]1c1ccccc1N=[N+]=[N-]`, the z-score is -0.0283.

The compound `C=CCNC(=O)[C@H]1[C@@H]2C(=O)O[C@@H](c3ccccc3)[C@@H](c3ccccc3)N2[C@@H](c2ccc(O)cc2)[C@]12C(=O)N(C(=O)OCCOC)c1ccc(C#CC3(O)CCCCCC3)cc12` registered a z-score of -0.808.

In the case of `CCOC(=O)C1=CC[C@@H](c2ccc(N(CC)CC)cc2)N(S(=O)(=O)c2ccc(C)cc2)[C@H]1c1ccc([N+](=O)[O-])cc1`, the z-score was -0.609.

For `CCCNC(=O)[C@@]1(Sc2ccc(C)cc2)CC(=O)N(Cc2ccccc2)[C@@H]1c1ccc(CO)cc1I`, the z-score is -1.89.

Consider `C[N+](C)(C)CCCCCCNC(=O)[C@H]1C[C@H]2C(=O)N3CCC[C@H]3C(=O)N2[C@H]1c1cccc(OCCO)c1`, for which the z-score was -0.167.

Compound `O=C(O)[C@]1(CCS(=O)(=O)c2ccccc2)N=C(c2ccc(OCCCO)cc2)O[C@@H]1c1ccccc1` had a z-score of 0.0474.

For the origin of these results see PubChem BioAssay.
